Only some compounds are listed: those with a hit (about 4.6% of all), similar ones and a draw of the others.
TRb SRC2 PPI – qHTS for Inhibitors of the Interaction of Thyroid Hormone Receptor and Steroid Receptor Coregulator 2. Thyroid hormone receptor beta (Homo sapiens), P10828. TRbeta-SRC2 peptide binding, fluorescence polarization; receptor liganded with 1 µM T3. Potency, µM (top dose mostly 106 µM), for inactives: at the highest dose activity change, negative = inhibition, most hits filed as inhibitors. hit rate 0.065% among 280,000. AID 1469, 2008;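 also: potency is read from the fitted curve at half-maximal effect; plate controls were bound peptide for no effect and peptide without receptor for full effect; nearly all actives have a fitted effect of over 50% in size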
Target sequence (P10828 whole entry, looked up): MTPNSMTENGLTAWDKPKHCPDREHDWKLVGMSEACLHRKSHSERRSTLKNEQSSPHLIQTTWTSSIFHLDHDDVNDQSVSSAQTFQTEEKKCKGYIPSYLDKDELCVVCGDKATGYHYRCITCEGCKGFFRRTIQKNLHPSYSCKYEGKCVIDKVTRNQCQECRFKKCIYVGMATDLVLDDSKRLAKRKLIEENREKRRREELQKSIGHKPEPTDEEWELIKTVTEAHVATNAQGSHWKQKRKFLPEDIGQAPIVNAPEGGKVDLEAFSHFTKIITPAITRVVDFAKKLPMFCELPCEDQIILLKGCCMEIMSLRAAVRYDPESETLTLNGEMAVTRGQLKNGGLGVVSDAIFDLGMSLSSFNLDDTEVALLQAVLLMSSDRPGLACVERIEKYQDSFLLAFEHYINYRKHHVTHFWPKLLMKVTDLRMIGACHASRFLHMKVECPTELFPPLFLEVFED
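Polarization signal, normalized between peptide-alone and full complex controls, measured compound effects on T3-liganded human TRb LBD (0.6 uM) binding 20 nM Texas Red SRC2 peptide after 5 hr.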
Tau FP inhib – qHTS for Inhibitors of Tau Fibril Formation, Fluorescence Polarization; Microtubule-associated protein tau (Homo sapiens), P10636; K18 P301L tau heparin fibrillization, Alexa594 FP, 6 h; Potency, µM (doses to about 57.7 µM), inactives show top-dose activity, negative = inhibition, actives largely listed as inhibitors; hit rate 0.39% among 280,000; AID 1468, 2008; also: potency is read from the fitted curve at half-maximal effect; nearly all actives have a fitted effect of over 55% in size
Target sequence (P10636 561-689 P618L limits assumed): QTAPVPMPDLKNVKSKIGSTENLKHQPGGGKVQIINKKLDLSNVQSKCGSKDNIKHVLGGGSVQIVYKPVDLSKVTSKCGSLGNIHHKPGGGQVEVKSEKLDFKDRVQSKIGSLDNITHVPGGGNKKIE
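K18 P301L tau (15 uM unlabeled/0.24 uM Alexa 594-labeled, final) + compound + heparin 20 uM final; 100 mM NaOAc pH 7; 6 hr 37 C; ThT 30 uM final added, 1 hr RT; FP ex 555/em 632 nm.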
PNC assembly inh – High Content Assay for Compounds that inhibit the Assembly of the Perinucleolar Compartment; AID 2417, 2010; PC3M PTB-GFP, PNC prevalence imaging, 16 h; hits give low values; hit rate 3.1% among 140,000; activity change (PNC), negative = inhibition, % at 10 µM;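 active = readout at or below -70, meaning at least 70% loss of cells showing the perinucleolar compartment, a nuclear body marking cancer cells; inconclusive = readout between -30 and a set limit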;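 also: plate controls were DMSO wells for no effect and camptothecin positive control wells for full effect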
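Compounds are pinned in duplicate onto adhered PC3M cells stably expressing GFP-tagged PTB and incubated 16 h at 37 C. Cells are then fixed, nuclei stained with Hoechst, and PNC-positive cells counted.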
Tau ThT inhib – qHTS for Inhibitors of Tau Fibril Formation, Thioflavin T Binding. Potency, µM (doses to about 57.4 µM), without a hit: top-dose activity, negative = inhibition, most hits filed as inhibitors. hit rate 2.1% among 270,000. recombinant tau K18 P301L, heparin-induced fibrillization, ThT fluorescence; also: potency is read from the fitted curve at half-maximal effect; nearly all actives have a fitted effect of over 55% in size
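Heparin-induced (20 uM) aggregation of recombinant human K18 P301L tau, 15 uM unlabeled with 0.24 uM labeled, pH 7 acetate buffer, 6 hr at 37 C with compound. Fibrils quantified by 30 uM ThT fluorescence after 1 hr ambient incubation.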
Tau fluor counter – Counterscreen qHTS for Inhibitors of Tau Fibril Formation, Fluorescence Polarization; tau K18 P301L Alexa594 fluorescence, heparin fibrillization; Potency, µM (top dose mostly 57.7 µM), for inactives: at the top dose activity change, negative = decrease; hit rate 0.93% among 280,000; AID 1463, 2008; also: potency is read from the fitted curve at half-maximal effect; nearly all actives have a fitted effect of over 55% in size
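Human tau K18 P301L (15 uM unlabeled, 0.24 uM Alexa 594-labeled) in 100 mM sodium acetate pH 7 with 20 uM heparin, 6 hr at 37 C. ThT 30 uM added, 1 hr ambient; Alexa 594 FP and total fluorescence read at 555/632 nm.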
TexasRed fluor – Total Fluorescence Counterscreen for Inhibitors of the Interaction of Thyroid Hormone Receptor and Steroid Receptor Coregulator 2. TRb/SRC2 Texas Red total fluorescence interference. Potency, µM (titrated, usually from 106 µM), inactives show at the top dose fluorescence change, negative = quenching. hit rate 0.29% among 280,000. AID 1479, 2009; active = well fitted curve in either direction with a large enough effect; inconclusive = small, poorly fitted or top-dose-only effect; also: potency is read from the fitted curve at half-maximal effect
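Human TRβ ligand-binding domain (0.6 uM) and Texas Red SRC2 peptide (20 nM) in Tris buffer with 1 uM T3 and 5% DMSO were incubated with pinned compound for 5 hr at ambient temperature. Total fluorescence was computed as S + 2P (555/632 nm).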
The depositor's hits bear a star; [ ] = dose if it differs, or a comment. Unless noted, calls follow the shape of the dose curve; as a rule, active = well fitted curve in the direction sought with a large enough effect; inconclusive = small, poorly fitted or top-dose-only effect, or another doubt; inactive = no such curve, though single readings can be large; an effect the other way counts as inactive or inconclusive. Unless noted, % is scaled to controls: 0 for no effect and ±100 for the full control effect.

Results for Cc1nc(NC(=O)c2ccccc2)sc1-c1csc(N)n1 ?
TRb SRC2 PPI: 6%; Tau FP inhib: -3%; PNC assembly inh: -3; Tau ThT inhib: 13µM*; Tau fluor counter: inconclusive; TexasRed fluor: -7%

What do the screens show for `CCOC(=O)NC(=O)C(=CNc1cccc(C)c1)C(=O)NC(=O)OCC`?
TRb SRC2 PPI: 3%; Tau FP inhib: 7%; PNC assembly inh: 50; Tau ThT inhib: -1%; Tau fluor counter: 2%; TexasRed fluor: -5%

How did O=C(O)c1cc(-c2cccc(Cl)c2)nc2nc(N3CCCCC3)sc12 do in these assays?
TRb SRC2 PPI: -2%[53 µM]; Tau FP inhib: -6%; PNC assembly inh: -86*; Tau ThT inhib: -5%; Tau fluor counter: -2%; TexasRed fluor: -1%[53 µM]

Results for CCN(CC)S(=O)(=O)c1ccc(N=Nc2c(N)[nH]c(=O)[nH]c2=O)cc1 ?
TRb SRC2 PPI: -7%; Tau FP inhib: 8%; Tau ThT inhib: inconclusive; Tau fluor counter: -11%; TexasRed fluor: -5%

How did N#C/C(=C\c1cccnc1)c1nc2c(s1)CCCC2 do in these assays?
TRb SRC2 PPI: -6%; Tau FP inhib: 5%; Tau ThT inhib: -17%; Tau fluor counter: -1%; TexasRed fluor: -8%

Results for O=C(Cn1c(=O)n(Cc2ccc(C(=O)NCc3ccc4c(c3)OCO4)cc2)c(=O)c2ccccc21)Nc1cccc(Cl)c1 ?
TRb SRC2 PPI: 4%; Tau FP inhib: inconclusive; Tau ThT inhib: 5%; Tau fluor counter: -12%; TexasRed fluor: inconclusive

What do the screens show for `O=S(=O)(Nc1nnc(-c2ccccc2)s1)c1ccc(Cl)cc1`?
TRb SRC2 PPI: -13%; Tau FP inhib: 6%; PNC assembly inh: inconclusive; Tau ThT inhib: -10%; Tau fluor counter: -7%; TexasRed fluor: 1%

Results for O=C1OC(c2ccccc2)=C/C1=C/N1CCCCC1 ?
TRb SRC2 PPI: -16%; Tau FP inhib: inconclusive; PNC assembly inh: 19; Tau ThT inhib: 28µM*; Tau fluor counter: -28%; TexasRed fluor: -2%

Results for COc1cccc2cc(C(=O)Nc3ccc(C)cc3)c(=O)oc12 ?
TRb SRC2 PPI: 5%; Tau FP inhib: 2%; Tau ThT inhib: -10%; Tau fluor counter: 2%; TexasRed fluor: 5%

What do the screens show for `CC1CN(Cc2cc(=O)[nH]c(C3CC3)n2)CC(C)O1` (stereo not drawn)?
TRb SRC2 PPI: -7%; Tau FP inhib: 0%; PNC assembly inh: 9; Tau ThT inhib: -4%; Tau fluor counter: -11%; TexasRed fluor: -5%

Results for CCC1CCCCN1Cc1ccc(OC)c(OC)c1 (stereo not drawn) ?
TRb SRC2 PPI: -8%; Tau FP inhib: 5%; PNC assembly inh: 34; Tau ThT inhib: -1%; Tau fluor counter: 4%; TexasRed fluor: -2%

What do the screens show for `COc1cc(/C=C(\C#N)c2nc3ccccc3s2)cc([N+](=O)[O-])c1O`?
TRb SRC2 PPI: 18%; Tau FP inhib: -3%; Tau ThT inhib: 1.4µM*; Tau fluor counter: 16µM*[quencher]; TexasRed fluor: 25µM*[quencher]

What do the screens show for `CCCOC(=O)c1ccc(Oc2c(-c3ccc(OCC)cc3O)n[nH]c2C)cc1`?
TRb SRC2 PPI: 8%; Tau FP inhib: inconclusive; PNC assembly inh: inconclusive; Tau ThT inhib: -13%; Tau fluor counter: 7.9µM*[quencher]; TexasRed fluor: 0%

Results for Cc1cc(Cl)ccc1OCC(=O)NCc1ccncc1 ?
TRb SRC2 PPI: 1%; Tau FP inhib: -3%; PNC assembly inh: 72; Tau ThT inhib: -10%; Tau fluor counter: -4%; TexasRed fluor: 2%

How did Cc1noc(C)c1S(=O)(=O)Nc1ccccc1Oc1ccccc1 do in these assays?
TRb SRC2 PPI: 10%; Tau FP inhib: 6%; Tau ThT inhib: -9%; Tau fluor counter: -20%; TexasRed fluor: -3%

Results for CN1CC(=O)N(CC(=O)N2CCC(Cc3ccccc3)CC2)C1=O ?
TRb SRC2 PPI: 0%; Tau FP inhib: 3%; Tau ThT inhib: 5%; Tau fluor counter: 6%; TexasRed fluor: 2%

What do the screens show for `CN1/C(=C\C(=O)Nc2ccc(F)cc2)C(C)(C)c2ccccc21`?
TRb SRC2 PPI: 4%; Tau FP inhib: 10%; PNC assembly inh: -14; Tau ThT inhib: inconclusive; Tau fluor counter: 10µM*[quencher]; TexasRed fluor: -11%

How did O=C1COc2ccc(-c3cc(-c4ccc(Cl)cc4)c4c(n3)-c3ccccc3OC4)cc2N1 do in these assays?
TRb SRC2 PPI: -7%; Tau FP inhib: inconclusive; Tau ThT inhib: 3%; Tau fluor counter: -12%; TexasRed fluor: 10µM*[quencher]

Results for Cc1nc2c(=O)[nH]c(=S)n(C)c2nc1C ?
TRb SRC2 PPI: -1%; Tau FP inhib: -15%; PNC assembly inh: -114*; Tau ThT inhib: inconclusive; Tau fluor counter: 0%; TexasRed fluor: -2%

How did Cn1c(N2CCOCC2)cc(=O)n(C)c1=O do in these assays?
TRb SRC2 PPI: -1%; Tau FP inhib: 7%; Tau ThT inhib: -4%; Tau fluor counter: 1%; TexasRed fluor: -5%

How did O=C(N/N=C/c1c[nH]c2ccccc12)c1[nH]c2ccc(Br)cc2c1-c1ccccc1 do in these assays?
TRb SRC2 PPI: -9%; Tau FP inhib: -13%; PNC assembly inh: -112*; Tau ThT inhib: inconclusive; Tau fluor counter: 4µM*[quencher]; TexasRed fluor: 7%

How did CN(C)S(=O)(=O)c1cccc(-n2sc3ccccc3c2=O)c1 do in these assays?
TRb SRC2 PPI: -6%; Tau FP inhib: inconclusive; Tau ThT inhib: inconclusive; Tau fluor counter: -22%; TexasRed fluor: -4%

What do the screens show for `CCC(C)NS(=O)(=O)c1ccc(OCC(=O)Nc2ccc(F)cc2F)cc1` (stereo not drawn)?
TRb SRC2 PPI: -1%; Tau FP inhib: -6%; PNC assembly inh: -26; Tau ThT inhib: -1%; Tau fluor counter: -8%; TexasRed fluor: 2%

What do the screens show for `CCOc1cc(/C=C/c2cc(C(F)(F)F)[nH]c(=O)n2)ccc1O`?
TRb SRC2 PPI: -1%; Tau FP inhib: -8%; Tau ThT inhib: 14µM*; Tau fluor counter: -15%; TexasRed fluor: -3%

What do the screens show for `COc1ccc(/C=C2\SC(=O)N(CCNC(=O)Cc3coc4cc(C)ccc34)C2=O)cc1OC`?
TRb SRC2 PPI: -2%; Tau FP inhib: inconclusive; PNC assembly inh: inconclusive; Tau ThT inhib: 13µM*; Tau fluor counter: -25%; TexasRed fluor: 0%

Results for O=C(CC1SC(=Nc2ccc(OC(F)F)cc2)N(CCN2CCOCC2)C1=O)Nc1ccc(F)cc1F (stereo not drawn) ?
TRb SRC2 PPI: 3%; Tau FP inhib: 3%; Tau ThT inhib: 6%; Tau fluor counter: -9%; TexasRed fluor: 2%
